Source: the supplement of paper PMC11417369
Whole data set: some 25,000 sequences, median “ln(normalized median fluorescence intensity)” near 9.7, cut for the highest 2% near 11. What follows is part of a selection rich in the highest values, with near analogues and random picks from the rest.

Test system: PfAP2-HC AP2 domain (GST-tagged)
Experiment: gcPBM binding intensity (ln(normalized median fluorescence intensity)); higher = stronger DNA binding
Summary of the method: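 Probes on an Agilent 4 × 180k array were primer-extended, double-stranded and 36 bp long, taken from intergenic genomic regions, with negative controls added. GST-tagged P. falciparum DNA-binding domains from E. coli, about 25 μg on average, were applied to the array for 1 h in 1× PBS containing 1% milk, 0.2 mg/ml BSA, 0.5% salmon testes DNA and 0.03% Triton X-100. Binding intensity, obtained after Alexa488 anti-GST antibody detection and a 488 nm scan, is the highest Masliner-normalised natural-log median intensity across replicate spots of either probe orientation.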

| Sequence | gcPBM binding intensity (ln) |
| --- | --- |
| GATGATTATATATATACGCACACTTTTTTTTTTTTT [CACACA_site2652] | 9.94 |
| AAAGCACGCAAGAATACACACAAATATTATAAAAAA [CACACA_site6206] | 10.1 |
| CATACATACAAACACACACACATATATATACATACA [CACACA_site852] | 11.4 |
| TTTATTAGTAATTATACACACATATAAAATGAATAA [CACACA_site6754] | 9.67 |
| GGAAAAACCATTCGCACACACACATAATATATAATA [CACACA_site1424] | 10.2 |
| ATATTCATTAACCACACACACAAAAAAAATAAAATT [CACACA_site3801] | 10.2 |
| AAATAATTTACTTAATGTACATATATATATATATAT [XGTACX_site8594] | 9.78 |
| AAACAAAAAAAATAAGCACACATATATATATATATA [CACACA_site8173] | 9.7 |
| ATCATAAATATAGCAACACACGGATTACATAAAATA [CACACA_site2796] | 9.85 |
| AAGATAATTACGCACACACACACACGCCCACAACTA [CACACA_site7255] | 11.4 |
| AATAAATATAAATACACACCCATATATATATATATA [CACACA_site5436] | 9.67 |
| AAATAACACATATATACACACATATAAATATAATAT [CACACA_site2692] | 10.3 |
| CACCCACCCAGACACACACACACACCCCCACCCATA [CACACA_site367] | 11.6 |
| ATGTTTTATAAAAGGCGTACACATATGCTTAAGTAA [XGTACX_site6232] | 9.71 |
| AATATGTGAATATAATCACACACAATACGGAAACAC [CACACA_site8875] | 10.7 |
| AAGAAAATTAACCCATGTACTTATGTAGATAGCAAG [XGTACX_site1049] | 9.87 |
| TTCTTTAAAATATTATGTACACATTGCGAACAGTTT [XGTACX_site5418] | 9.76 |
| TAATAAAATAATATCACACATATTTATATATATTAT [CACACA_site5814] | 9.61 |
| TAACTTTTTTTTTTTTTTTTTTAACTTTTATGTAAT [GTGCAC_negctrl_site156] | 9.45 |
| GTATCAAAAGAATACACACACACATACATATATATA [CACACA_site3796] | 11.3 |
| TTTTGTTTATGTGTGCATTATATTATATTTTTTATT [TGCATGCA_negctrl_site146] | 10.1 |
| AAAAGAAAATAAGAAACACACAAAAATATATAAAAA [CACACA_site3697] | 9.99 |
| AACATACATAAACACACACACACACCCACAGAGACA [CACACA_site4430] | 11 |

| Sequence | gcPBM binding intensity (ln) |
| --- | --- |
| ATATTTATGTAATGTTTGATTTTTTTTTTATGTGTG [CACACA_negctrl_site1422] | 9.88 |
| TGTATTAATAAAAATACACACATCATATTATATAAA [CACACA_site3534] | 9.73 |
| TTATGTAAAAAAAAAAAAAAAAAAAAAAAAAAAAAA [CACACA_negctrl_site984] | 9.05 |
| AACACCCATGGACACACACACATATATATATATATA [CACACA_site5809] | 10.4 |
| TCCTTATTTATATAATGTACTTTTTTTTTTCATTTT [XGTACX_site4275] | 9.64 |
| AGTATACACGAACACACACACACATATATAAATATA [CACACA_site6913] | 10.7 |
| TTTTATCACATTATTGCACACACATAAAGAAAAAAA [CACACA_site8922] | 9.98 |
| AAAAAAAAAAAACACACACACACATACCCATACATA [CACACA_site5575] | 11.3 |
| TATTTAACACCTTATACACACTTTCTTCCTTTTTTA [CACACA_site4590] | 10.1 |
| TATTTATAAAAAAATACATGCATTTTTTTTTTTTTT [TGCATGCA_site65] | 9.36 |
| TATATTATTTATTAGACACACATTATTAATATATTT [CACACA_site1078] | 9.79 |
| AGAAGGTAAAAACACACACACACATACAAAAAAAAA [CACACA_site3767] | 10.7 |
| TTTTAATATTTTAAGAGTACAGAAATATATAATATG [XGTACX_site4955] | 9.33 |
| ATTTTTTCTTTTCGATGTACCCTTCTTATTCTTTAT [XGTACX_site3782] | 10.1 |
| ACGTACTGCCCTAAAGTGCATATATAATATAAACGA [GTGCAC_site9911] | 9.52 |
| ATCATTTGCATACGCACACACACATAAAAAGAAAAA [CACACA_site355] | 10.9 |
| ATACATTCAATGAAATGTACGTTTATTTACAGAAGA [XGTACX_site2999] | 9.6 |
| TTGTTATAGAAGCATTCACACACACCCATACATACA [CACACA_site8414] | 10.8 |
| TTTAAGCAAAAACACACACACATATATATATATATA [CACACA_site349] | 11.1 |
| TTAAACAATTTAGACATACACACAAAAATAATATTA [CACACA_site385] | 9.87 |
| TATATGTTAATTTTTTTTTTTTTTTTTTTTTTTATA [CACACA_negctrl_site62] | 9.26 |
| TGAACACAGACAAATACACACAAAAAAAATAAATAA [CACACA_site4298] | 10 |
